{"source": "PubChem BioAssay AID1220", "about": "(Sanford-Burnham Center for Chemical Genomics, 2008)", "note": "Hit rate of the full screen: of about 190,000 compounds, about 1,300 (0.68%) were called active. The sample as a whole holds a higher share of actives than the screen did. Unmarked numbers belong to inactive results. Rule as the data show it: active = inhibition above about 50%; inactive = the rest.", "data": [{"molecular_target": "Mannose-6-phosphate isomerase (Homo sapiens) (UniProt P34949)", "sequence (P34949 whole entry, looked up)": "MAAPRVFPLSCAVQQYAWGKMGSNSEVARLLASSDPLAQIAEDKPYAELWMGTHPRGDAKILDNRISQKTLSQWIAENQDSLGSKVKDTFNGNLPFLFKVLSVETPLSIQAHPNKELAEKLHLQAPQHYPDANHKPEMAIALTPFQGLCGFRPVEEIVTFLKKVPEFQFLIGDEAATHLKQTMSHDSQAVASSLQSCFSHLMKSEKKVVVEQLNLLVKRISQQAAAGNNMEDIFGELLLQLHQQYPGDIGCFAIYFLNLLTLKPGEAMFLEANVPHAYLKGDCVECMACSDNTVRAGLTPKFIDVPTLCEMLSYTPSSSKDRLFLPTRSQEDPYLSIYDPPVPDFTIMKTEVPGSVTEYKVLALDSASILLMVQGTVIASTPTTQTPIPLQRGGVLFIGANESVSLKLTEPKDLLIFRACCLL", "test": "MPI inhibition at elevated mannose 6-phosphate – biochemical, fluorescence intensity, high mannose 6-phosphate, primary screen (AID 1220)", "settings": "recombinant PMI enzyme, coupled fluorescence intensity; at 20 µM; stronger effect = higher value", "values": [{"smiles": "Cn1c2c(c(=O)n(C)c1=O)C1(C(=O)Nc3ccccc31)C(C#N)=C(N)O2", "note": "(stereo not drawn)", "inhibition": "47.4%"}, {"smiles": "CC(=O)NNc1cc(N2CCOCC2)nc(N2CCOCC2)n1", "inhibition": "11.3%"}, {"smiles": "COc1ccc(C)cc1NC(=O)CN(C)S(=O)(=O)c1cccs1", "inhibition": "1.9%"}, {"smiles": "O=C(CCNc1ccc(Br)cc1)c1cccc([N+](=O)[O-])c1", "inhibition": "40.5%"}, {"smiles": "CCCC(=O)Nc1ccc(S(=O)(=O)Nc2cc(C)nc(C)n2)cc1", "inhibition": "4.9%"}, {"smiles": "COC(=O)Cc1c(C)c2ccc(OCC(=O)N(C)C)cc2oc1=O", "inhibition": "-8.1%"}, {"smiles": "N#CC(C#N)=C1c2cc(S(N)(=O)=O)ccc2-c2ccc(S(N)(=O)=O)cc21", "inhibition": "57.5% (active)"}, {"smiles": "O=C(Nc1cccc2cccnc12)c1cccc2ccccc12", "inhibition": "-6.9%"}, {"smiles": "Cc1cc(F)ccc1NCc1ccccc1[N+](=O)[O-]", "inhibition": "70% (active)"}, {"smiles": "CCc1c(C)c(C#N)c2nc3ccccc3n2c1NCc1ccco1", "inhibition": "-6.6%"}, {"smiles": "CCOC(=O)C1=C2c3ccc4ccccc4c3CC(C)(C)N2C(=O)C1=O", "inhibition": "27.6%"}, {"smiles": "COc1ccc(NC(=S)Nc2ccc(OC(F)F)cc2)cn1", "inhibition": "58.2% (active)"}, {"smiles": "COc1cc(/C=N/NC(=O)CC2(C)OCCCO2)ccc1OCc1ccccc1", "inhibition": "2.4%"}, {"smiles": "O=S(=O)(Nc1cccc2[nH]ncc12)c1cccs1", "inhibition": "5.1%"}, {"smiles": "O=C(NC1CC1)C1=C[C@@H](c2ccc(Br)cc2)C[C@@H](OCCCCO)O1", "inhibition": "-2.7%"}, {"smiles": "Cc1cccc(C=Nc2ccc3c4c(cccc24)CC3)c1O", "inhibition": "45.4%"}, {"smiles": "O=C(CCn1c(=O)sc2ccccc21)Nc1nccs1", "inhibition": "4.8%"}, {"smiles": "CC(=O)c1coc2c1cc(O)c1ccccc12", "inhibition": "4.7%"}, {"smiles": "CCC(=O)N(CC)C1=C(O)c2ccccc2C(=O)C1=O", "inhibition": "15.9%"}, {"smiles": "Cc1cc2ncn(CCOc3ccccc3C#N)c2cc1C", "inhibition": "0.3%"}, {"smiles": "COc1ccc2nc3ccccc3nc2c1NC(=O)c1ccc(Cl)cc1Cl", "inhibition": "17.8%"}, {"smiles": "CC(=O)Nc1ccc(N(C(=O)CNC(=O)c2ccco2)C(C(=O)NCc2ccco2)c2ccccc2F)cc1", "note": "(stereo not drawn)", "inhibition": "60.4% (active)"}, {"smiles": "O=C1C=CC(=O)C(C2=C3C(=O)N(CCc4ccccc4)CC(=O)N3CCC2)=C1", "inhibition": "50.6% (active)"}, {"smiles": "CCOc1ccccc1-n1cnc2cc(C(=O)NCc3ccco3)ccc21", "inhibition": "-4.7%"}, {"smiles": "CCOC(=O)c1sc(NC(C)=O)c(C(=O)OCC)c1C", "inhibition": "7.7%"}, {"smiles": "COC(=O)c1ccccc1N/C=C1\\CCc2c(c(C)nn2-c2ccccn2)C1=O", "inhibition": "73.6% (active)"}, {"smiles": "O=C1NC(c2ccccc2)=C(c2nc3ccccc3s2)C(c2ccccc2)N1", "note": "(stereo not drawn)", "inhibition": "14.1%"}, {"smiles": "CCN(CC)P(=O)(Nc1ccc(C)cc1Br)c1ccc(N(C)C)cc1NC(=O)c1ccco1", "note": "(stereo not drawn)", "inhibition": "53% (active)"}, {"smiles": "C=C1C(=O)[C@@]23[C@H](O)C[C@@H]4C(C)(C)CC[C@H](O)[C@@]4(C)[C@@H]2CC[C@@H]1[C@H]3O", "inhibition": "3.9%"}, {"smiles": "COC(=O)COc1c(Cl)cc(Cl)c2ccc(C)nc12", "inhibition": "10.1%"}, {"smiles": "c1ccc(-n2cccc2CNC2CCCCC2)cc1", "inhibition": "-4.6%"}, {"smiles": "O=C(N/N=C/c1ccc(Br)o1)c1cccnc1", "inhibition": "5.3%"}, {"smiles": "CCc1nnc(NC(=O)CSc2nnc3c4ccccc4n(C)c3n2)s1", "inhibition": "2%"}]}]}
